Laboratory results from ChEMBL document CHEMBL1961873, “Compounds: GSK PKIS; Assays: Nanosyn kinase panel” (2012).
“And” between values parts separate entries of the source, which are not always exact repeats. Equal values may be shown once.

Assays:
[1] = molecular target: Protein kinase C gamma type (Homo sapiens) (UniProt P05129); settings: at 1 µM;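 further: each value is an averaged percent inhibition of the enzyme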
[2] = molecular target: T1, Protein kinase C iota type (Homo sapiens) (UniProt P41743); settings: at 0.1 µM
T1 sequence (whole entry): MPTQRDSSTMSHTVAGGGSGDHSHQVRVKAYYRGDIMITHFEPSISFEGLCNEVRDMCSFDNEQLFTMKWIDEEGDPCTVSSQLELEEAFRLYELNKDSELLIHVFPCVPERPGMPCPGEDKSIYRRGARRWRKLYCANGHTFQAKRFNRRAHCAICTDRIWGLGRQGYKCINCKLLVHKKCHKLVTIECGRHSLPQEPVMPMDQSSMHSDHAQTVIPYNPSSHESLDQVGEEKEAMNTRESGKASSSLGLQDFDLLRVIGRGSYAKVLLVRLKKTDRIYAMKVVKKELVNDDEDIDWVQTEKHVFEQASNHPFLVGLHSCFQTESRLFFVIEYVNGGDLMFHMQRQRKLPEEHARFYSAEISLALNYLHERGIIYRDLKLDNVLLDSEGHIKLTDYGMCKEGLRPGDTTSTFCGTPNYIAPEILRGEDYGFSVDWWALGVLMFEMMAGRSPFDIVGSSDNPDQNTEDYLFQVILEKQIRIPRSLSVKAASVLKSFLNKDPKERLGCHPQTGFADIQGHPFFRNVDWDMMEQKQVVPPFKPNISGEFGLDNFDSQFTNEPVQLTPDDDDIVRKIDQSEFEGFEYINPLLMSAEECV

[3] = molecular target: T1, Protein kinase C iota type (Homo sapiens); settings: at 1 µM
[4] = molecular target: Protein kinase C theta type (Homo sapiens) (UniProt Q04759); settings: at 0.1 µM
Protein kinase C theta type (Homo sapiens), sequence (Q04759 whole entry, looked up): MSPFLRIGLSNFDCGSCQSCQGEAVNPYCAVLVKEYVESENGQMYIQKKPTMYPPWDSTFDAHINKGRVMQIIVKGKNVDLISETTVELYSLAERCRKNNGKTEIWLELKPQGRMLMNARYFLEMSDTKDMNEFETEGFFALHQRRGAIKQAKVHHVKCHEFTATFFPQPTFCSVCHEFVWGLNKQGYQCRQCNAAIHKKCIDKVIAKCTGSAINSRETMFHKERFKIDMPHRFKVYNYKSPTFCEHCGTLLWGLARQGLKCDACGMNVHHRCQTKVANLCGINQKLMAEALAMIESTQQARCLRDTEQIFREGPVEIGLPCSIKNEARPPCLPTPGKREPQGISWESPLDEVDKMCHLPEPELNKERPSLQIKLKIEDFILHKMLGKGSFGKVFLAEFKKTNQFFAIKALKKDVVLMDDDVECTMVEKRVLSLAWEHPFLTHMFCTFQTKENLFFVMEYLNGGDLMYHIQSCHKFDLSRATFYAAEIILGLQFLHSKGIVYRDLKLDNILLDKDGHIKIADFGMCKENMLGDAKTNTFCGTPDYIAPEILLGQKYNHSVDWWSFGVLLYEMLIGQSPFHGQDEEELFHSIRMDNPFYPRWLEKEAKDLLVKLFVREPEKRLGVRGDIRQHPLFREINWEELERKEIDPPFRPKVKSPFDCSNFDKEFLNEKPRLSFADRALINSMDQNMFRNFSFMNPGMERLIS

[5] = molecular target: Protein kinase C theta type (Homo sapiens) (UniProt Q04759); settings: at 1 µM
[6] = molecular target: Protein kinase C beta type (Homo sapiens) (UniProt P05771); settings: at 0.1 µM
Protein kinase C beta type (Homo sapiens), sequence (P05771 2-671 limits assumed): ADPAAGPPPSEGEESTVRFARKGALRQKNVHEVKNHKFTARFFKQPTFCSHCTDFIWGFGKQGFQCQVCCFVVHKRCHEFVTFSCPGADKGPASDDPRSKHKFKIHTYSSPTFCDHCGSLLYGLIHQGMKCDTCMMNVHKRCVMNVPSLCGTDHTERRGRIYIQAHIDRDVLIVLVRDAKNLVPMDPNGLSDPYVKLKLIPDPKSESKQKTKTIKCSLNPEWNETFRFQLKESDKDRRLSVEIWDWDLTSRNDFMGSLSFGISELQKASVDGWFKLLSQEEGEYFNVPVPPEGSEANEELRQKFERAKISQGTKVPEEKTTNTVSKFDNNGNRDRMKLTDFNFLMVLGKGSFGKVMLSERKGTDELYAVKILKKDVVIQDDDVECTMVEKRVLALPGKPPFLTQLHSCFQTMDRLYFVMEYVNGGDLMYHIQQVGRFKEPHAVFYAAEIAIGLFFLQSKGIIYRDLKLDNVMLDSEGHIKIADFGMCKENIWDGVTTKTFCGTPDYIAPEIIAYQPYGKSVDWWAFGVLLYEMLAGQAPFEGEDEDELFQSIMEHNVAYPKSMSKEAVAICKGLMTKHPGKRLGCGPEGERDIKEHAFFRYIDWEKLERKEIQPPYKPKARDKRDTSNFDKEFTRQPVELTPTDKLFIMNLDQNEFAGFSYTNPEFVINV

[7] = molecular target: Protein kinase C beta type (Homo sapiens) (UniProt P05771); settings: at 1 µM
[8] = molecular target: T2, Serine/threonine-protein kinase D1 (Homo sapiens) (UniProt Q15139); settings: at 0.1 µM
T2 sequence (whole entry): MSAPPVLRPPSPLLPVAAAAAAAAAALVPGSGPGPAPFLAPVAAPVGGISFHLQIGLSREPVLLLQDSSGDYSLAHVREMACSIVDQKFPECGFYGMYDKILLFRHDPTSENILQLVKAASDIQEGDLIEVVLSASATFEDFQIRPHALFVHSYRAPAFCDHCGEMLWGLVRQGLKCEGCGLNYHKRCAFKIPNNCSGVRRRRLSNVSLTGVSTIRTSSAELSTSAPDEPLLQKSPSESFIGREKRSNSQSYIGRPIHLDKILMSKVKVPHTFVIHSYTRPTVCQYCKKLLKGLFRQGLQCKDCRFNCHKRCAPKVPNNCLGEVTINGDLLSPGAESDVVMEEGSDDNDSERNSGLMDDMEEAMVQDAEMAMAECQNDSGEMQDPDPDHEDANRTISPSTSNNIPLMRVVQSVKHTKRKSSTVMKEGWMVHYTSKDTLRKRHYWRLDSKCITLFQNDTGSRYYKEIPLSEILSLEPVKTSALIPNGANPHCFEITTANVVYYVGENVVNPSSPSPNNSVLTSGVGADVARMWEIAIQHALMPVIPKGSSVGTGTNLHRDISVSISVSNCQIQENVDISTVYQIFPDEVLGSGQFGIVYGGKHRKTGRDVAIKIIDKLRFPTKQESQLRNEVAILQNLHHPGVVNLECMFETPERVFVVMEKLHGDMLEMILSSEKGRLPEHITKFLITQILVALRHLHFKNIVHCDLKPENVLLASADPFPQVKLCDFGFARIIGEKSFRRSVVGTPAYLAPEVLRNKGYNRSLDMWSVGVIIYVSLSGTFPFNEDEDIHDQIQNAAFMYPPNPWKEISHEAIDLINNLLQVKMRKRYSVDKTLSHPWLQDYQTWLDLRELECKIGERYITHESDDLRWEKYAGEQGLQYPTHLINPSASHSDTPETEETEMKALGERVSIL

[9] = molecular target: T2, Serine/threonine-protein kinase D1 (Homo sapiens); settings: at 1 µM
[10] = molecular target: T3, Serine/threonine-protein kinase D2 (Homo sapiens) (UniProt Q9BZL6); settings: at 0.1 µM;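 further: reported percent inhibition values are means, part of the GSK PKIS kinase panel screen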
T3 sequence (whole entry): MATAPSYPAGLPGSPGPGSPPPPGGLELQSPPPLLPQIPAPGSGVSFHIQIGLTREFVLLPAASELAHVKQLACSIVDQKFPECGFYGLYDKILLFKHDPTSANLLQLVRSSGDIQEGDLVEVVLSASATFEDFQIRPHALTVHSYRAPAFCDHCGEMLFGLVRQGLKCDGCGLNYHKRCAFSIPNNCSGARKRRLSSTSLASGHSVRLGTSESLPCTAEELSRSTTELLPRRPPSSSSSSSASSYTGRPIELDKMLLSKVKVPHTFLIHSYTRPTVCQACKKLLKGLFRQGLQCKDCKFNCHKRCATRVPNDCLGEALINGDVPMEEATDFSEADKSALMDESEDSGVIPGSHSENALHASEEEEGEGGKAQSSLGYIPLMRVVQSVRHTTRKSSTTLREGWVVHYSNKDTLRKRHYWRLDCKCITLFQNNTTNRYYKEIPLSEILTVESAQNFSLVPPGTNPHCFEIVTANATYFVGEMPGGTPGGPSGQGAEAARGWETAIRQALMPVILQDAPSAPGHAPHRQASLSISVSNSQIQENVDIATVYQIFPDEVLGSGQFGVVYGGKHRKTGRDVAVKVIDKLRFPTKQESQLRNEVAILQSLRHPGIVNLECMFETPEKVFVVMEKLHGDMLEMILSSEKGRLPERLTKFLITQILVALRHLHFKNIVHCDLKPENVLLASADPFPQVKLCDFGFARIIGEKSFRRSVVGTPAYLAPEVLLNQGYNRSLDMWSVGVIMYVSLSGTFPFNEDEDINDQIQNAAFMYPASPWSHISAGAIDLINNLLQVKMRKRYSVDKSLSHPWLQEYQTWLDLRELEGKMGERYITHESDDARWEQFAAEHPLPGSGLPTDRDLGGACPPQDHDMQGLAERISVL

Structure (SMILES)	inhibition [1]	inhibition [2]	inhibition [3]	inhibition [4]	inhibition [5]	inhibition [6]	inhibition [7]	inhibition [8]	inhibition [9]	inhibition [10]
Cn1c(-c2nonc2N)nc2cnccc21	2.78%	1.03%	3.76%	1.13%	3.08%	1.16%	5.62%	3.06%	14.8%	2.42%
Cc1cc(O)cc(C)c1/C=C/c1cncc(C(=O)OC(C)(C)C)c1	2.62%	2.97%	0.22%	1.48%	1.91%	1.37%	1.05%	2.14%	2.96%	1.79%
CC1=C(C(=O)Nc2ccc3[nH]nc(C)c3c2)C(c2ccc(C(F)(F)F)cc2)CC(=O)N1 (stereo not given)	6.95%	1.92%	2.85%	2.33%	6.09%	0.62%	1.95%	2.86%	8.82%	2.82%
O=C(Nc1n[nH]c2nnc(-c3cccnc3)cc12)C1CC1	2.11%	-0.5%	-0.56%	-0.08%	0.79%	0.49%	3.21%	-0.5%	0.81%	-1.06%
CS(=O)(=O)Nc1ccc(-c2ccc3c(NC(=O)C4CC4)n[nH]c3c2)cc1	4.43%	0.75%	3.13%	1.56%	-0.36%	1.18%	1.78%	2.7%	4.68%	3.14%
Cc1ccc(-c2cc3c(NC(=O)C4CC4)ncnc3o2)cc1	2.25%	2.54%	2.8%	2.02%	1.79%	5.24%	0.65%	3.45%	6.06%	4.1%
CN1CCN(Cc2ccc(-c3cc4ncnc(Nc5ccc(OCc6cccc(F)c6)c(Cl)c5)c4s3)o2)CC1	1.46% and 6.95%	1.42% and 1.16%	1.76% and 1.19%	1.25% and 2.92%	0.89% and 4.95%	0.98% and 1.08%	2.27% and 3.9%	3.21% and 5.57%	6.44% and 7.02%	2.14% and 5.13%
Fc1ccc(Nc2nccc(-c3c(-c4ccc(C(F)(F)F)cc4)nn4ncccc34)n2)cc1F	4.39%	0.34%	3.68%	1.71%	0.47%	0.7%	0.3%	3.32%	5.39%	3.45%
Cc1c2ccc(N(C)c3ccnc(Nc4cccc(S(N)(=O)=O)c4)n3)cc2nn1C	6.91%	1.66%	2.75%	1.34%	2.51%	1.36%	2.7%	-0.64%	2.68%	1.1%
CN1CCC(C(=O)Nc2n[nH]c3nc(-c4ccc(O)cc4)c(Br)cc23)CC1	7.76% and 8.57%	3.63% and -0.08%	8.06% and 5.91%	2.17% and 0.5%	7.83% and 2.97%	6.51% and 5.4%	30.5% and 31.2%	1.71% and 3.32%	5.76% and 5.75%	1.9% and 3.95%
COc1ccc2ncn(-c3cc(O[C@H](C)c4ccccc4C(F)(F)F)c(C(N)=O)s3)c2c1	3.02%	-1.03%	-0.45%	-0.16%	-0.58%	-0.24%	0.08%	-0.46%	0.62%	2.18%
CCN1CCC(C(=O)Nc2n[nH]c3nnc(-c4cccc(F)c4F)cc23)CC1	-0.22%	-0.71%	-1.05%	0.26%	-1.11%	0.39%	0.87%	-0.1%	-0.6%	0.26%
CNC(=O)c1sc(-n2cnc3cc(OC)c(OC)cc32)cc1OCc1ccccc1C(F)(F)F	-2.1%	1.37%	0.74%	2.36%	0.67%	1.04%	1.38%	3.83%	4.48%	4%
NS(=O)(=O)c1cccc(N/C=C2\C(=O)Nc3ccccc32)c1	3.27%	1.82%	2.43%	2.17%	1.6%	1.9%	3.11%	3.72%	11%	3.88%
Nc1nonc1-c1nc2cnccc2n1C1CC1	16.4% and 14.8%	1.95% and 3.2%	14.8% and 15.6%	8.24% and 7.85%	38.7% and 40.1%	7.25% and 6.7%	31.2% and 31.3%	4% and 0.29%	22.3% and 23.2%	4% and 0.3%
O=C(O[C@H]1CN[C@H](C#Cc2cc3ncnc(Nc4ccc5c(cnn5Cc5ccccc5)c4)c3s2)C1)N1CCOCC1	1.11%	-1.84%	-0.97%	-0.32%	-1.1%	-0.16%	-0.06%	2.57%	1.38%	1.01%
